Data published in PubChem BioAssay.
Active and inactive are the calls of the source. No rule for the calls is given here. Non-standard residues stand in square brackets, D forms with d. Residues, ends and D or L forms follow the SMILES beside them. Orn = NCCC[CH](N)C(=O)O

System: Aerobactin synthetase IucA (Klebsiella pneumoniae hvKP1)
Test: Biochemical IucA enzyme inhibition primary screen of the Spectrum library (AID 1346200);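 also: 100% = wells without compound and 0% = wells lacking enzyme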
Conditions: malachite green pyrophosphate, A620, at 8 µM, active compounds read low

Row | Structure (SMILES) | activity remaining
1 | CCOc1ccc(C(=O)c2ccc(OC)c(O)c2O)cc1 | 109% (inactive)
2 | CN[C@@H]1C(O)[C@@H](O[C@@H]2[C@@H](O)[C@H](O[C@H]3OC(CN)=CC[C@H]3N)[C@@H](N)C[C@H]2N)OC[C@]1(C)O (stereo not given in full) | 96.1% (inactive)
3 | S=P(N1CC1)(N1CC1)N1CC1 | 89.8% (inactive)
4 | COc1cc2ccc(=O)oc2c(OC)c1OC | 124% (inactive)
5 | Nc1nc2c(c(=O)[nH]1)NC(CNc1ccc(C(=O)N[C@H](CCC(=O)O)C(=O)O)cc1)=CN2 | 102% (inactive)
6 | C[C@H](CCC(=O)O)[C@H]1CCC2C3C(CC[C@@]21C)[C@@]1(C)CC[C@@H](O)C[C@H]1C[C@H]3O (stereo not given in full) | 101% (inactive)
7 | COc1cccc(O)c1O | 110% (inactive)
8 | CC(C)CC1NC(=O)C(CCCN)NC(=O)C(C(C)C)NC(=O)C2CCCN2C(=O)C(Cc2ccccc2)NC(=O)C(CC(C)C)NC(=O)C(CCCN)NC(=O)C(C(C)C)NC(=O)C2CCCN2C(=O)C(Cc2ccccc2)NC1=O (stereo not given) (cyclo(FPV[Orn]LFPV[Orn]L); configuration not given here) | 122% (inactive)
9 | COc1ccc(C(=O)CC(=O)c2ccc(C(C)(C)C)cc2)cc1 | 104% (inactive)
10 | COc1ccc(-c2cc(=O)c3c(O)c(OC)c(OC)c(OC)c3o2)cc1 | 93% (inactive)
11 | CCCCCCCCCc1ccc(OCCOCCOCCOCCOCCOCCOCCOCCOCCO)cc1 | 109% (inactive)
12 | COc1ccc2c(c1)OC/C(=C\c1ccc(OC)c(O)c1)C2=O | 120% (inactive)
13 | CO[C@H]1/C=C/O[C@@]2(C)Oc3c(C)c(O)c4c(O)c(c(C=NN5CCN(C)CC5)c(O)c4c3C2=O)NC(=O)/C(C)=C\C=C\C(C)[C@H](O)[C@@H](C)[C@@H](O)[C@@H](C)[C@@H](OC(C)=O)[C@@H]1C (stereo not given in full) | 98.4% (inactive)
14 | Cc1cc(O)c(C=O)c2c1C(=O)Oc1c(C)c(O)c3c(c1O2)C(O)OC3=O (stereo not given) | 113% (inactive)
15 | NCc1ccc(S(N)(=O)=O)cc1 | 114% (inactive)
16 | O=C1C(CCS(=O)c2ccccc2)C(=O)N(c2ccccc2)N1c1ccccc1 (stereo not given) | 116% (inactive)
17 | CC(N)C12CC3CC(CC(C3)C1)C2 (stereo not given) | 115% (inactive)
18 | O=C(O)CCNC(=O)c1ccccc1 | 103% (inactive)
19 | CCCc1nc2c(C)cc(-c3nc4ccccc4n3C)cc2n1Cc1ccc(-c2ccccc2C(=O)O)cc1 | 123% (inactive)
20 | CC1(C)CC2C1CCC1(C)OC1CCC2(C)O (stereo not given) | 120% (inactive)

Row | Structure (SMILES) | activity remaining
21 | COC(=O)C[C@H]1C(C)(C)C(=O)[C@@H]2CC3C4=CC(=O)O[C@@H](c5ccoc5)[C@]4(C)CCC3C1(C)C2=O (stereo not given in full) | 120% (inactive)
22 | C=C1C2=CC(=O)O[C@@H](c3ccoc3)[C@]2(C)CCC1[C@@]1(C)C=CC(=O)C(C)(C)[C@@H]1CC(=O)OC (stereo not given in full) | 100% (inactive)
23 | COc1cc(/C=C/C(=O)O)ccc1O | 100% (inactive)
24 | O=C(O)c1cc(=O)c2ccccc2o1 | 110% (inactive)
25 | N=c1ccn2c(n1)O[C@@H]1[C@@H](O)[C@H](CO)O[C@@H]12 | 97.5% (inactive)
26 | C/C1=C\CCC(=O)C2CC(C)(C)C2CC1 (stereo not given) | 105% (inactive)
27 | CC(CN(C)C)CN1c2ccccc2Sc2ccccc21 (stereo not given) | 101% (inactive)
28 | CCC(CCC(C)[C@H]1CCC2C3CC=C4C[C@@H](O)CC[C@]4(C)C3CC[C@@]21C)C(C)C (stereo not given in full) | 114% (inactive)
29 | O=c1c(O)c(-c2ccccc2)oc2ccccc12 | 92.5% (inactive)
30 | CC(=O)/C(=C\c1ccccc1)CC(=O)O | 98.6% (inactive)
31 | C[C@H]1CC2C([C@@H](O)C[C@@]3(C)C2CC[C@]3(O)C(=O)CO)[C@@]2(C)C=CC(=O)C=C12 (stereo not given in full) | 115% (inactive)
32 | CC(=O)Oc1cc2c(c(C)c1OC(C)=O)CC1OC13[C@@]2(C)CC[C@@]1(C)C2C[C@](C)(C(=O)O)CC[C@]2(C)CC[C@]31C (stereo not given in full) | 101% (inactive)
33 | CC(=O)O[C@@H]1CC[C@@]2(C)C(CC[C@]3(C)C2CC=C2C4CC(C)(C)CC[C@]4(C(=O)O)CC[C@]23C)C1(C)C (stereo not given in full) | 96.2% (inactive)
34 | CC(=O)Nc1ccc(OC(=O)c2ccccc2O)cc1 | 101% (inactive)
35 | CCCCCCCCCCCCCCCCOP(=O)([O-])OCC[N+](C)(C)C | 128% (inactive)
36 | NC(CSCSCC(N)C(=O)O)C(=O)O (stereo not given) | 95.5% (inactive)
37 | CC(=O)Oc1ccc(O)cc1 | 122% (inactive)
38 | COc1ccc2c(=O)ccoc2c1 | 120% (inactive)
39 | CC(=O)[C@H]1CCC2C3CC=C4C[C@@H](OC(=O)CCC(=O)O)CC[C@]4(C)C3CC[C@@]21C (stereo not given in full) | 117% (inactive)
40 | COC(=O)CCC(C)C1CCC2C3CC[C@@H]4C[C@H](O)CC[C@]4(C)C3C[C@H](O)[C@]12C (stereo not given in full) | 120% (inactive)
